PubChem BioAssay (EPA / NIEHS)
The source made the active and inactive calls. Rule for the calls: active = hit-call score of the fitted dose curve at least 0.9, where 1 is the maximum; inactive = score below 0.9.

Experiments:
[1] = read-out: Forkhead box O1 (FOXO1), FOXO1 (gene 2308); assay: LTEA_HepaRG_FOXO1: Life Technologies and Expression Analysis (LTEA) Assay for Forkhead box O1 (FOXO1) using HepaRG (AID 2283456); conditions: mRNA level, 48 h; actives raise or lower the signal
How it was run: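 HepaRG, 48 h exposure, 8-pt half-log series from 100 uM in 0.5% DMSO, duplicates; Fluidigm qRT-PCR mRNA, housekeeping-normalised; bidirectional fit vs DMSO baseline.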

[2] = read-out: growth arrest and DNA damage 45 (GADD45A), GADD45A (gene 1647); assay: LTEA_HepaRG_GADD45A: Life Technologies and Expression Analysis (LTEA) Assay for growth arrest and DNA damage 45 (GADD45A) using HepaRG (AID 2283458); conditions: mRNA level, 48 h; actives raise or lower the signal
How it was run: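 HepaRG, 48 h exposure, 8 conc. (top 100 uM, half-log steps), 0.5% DMSO vehicle, duplicates. Read-out: qRT-PCR mRNA level, housekeeping-normalized (ACTB/GAPDH/POLR2A). Curves fit bidirectionally vs DMSO baseline.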

[3] = read-out: Forkhead box O3 (FOXO3), FOXO3 (gene 2309); assay: LTEA_HepaRG_FOXO3: Life Technologies and Expression Analysis (LTEA) Assay for Forkhead box O3 (FOXO3) using HepaRG (AID 2283459); conditions: mRNA level, 48 h; actives raise or lower the signal
How it was run: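 qRT-PCR readout of FOXO3 transcript, normalized to three housekeeping genes (ACTB, GAPDH, POLR2A); gain or loss fitted against 0.5% DMSO vehicle. HepaRG cells, 48 h chemical exposure, 8-point half-log series, top 100 uM.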

[4] = read-out: ABC Transporter (ABCB1), ABCB1 (gene 5243); assay: LTEA_HepaRG_ABCB1: Life Technologies and Expression Analysis (LTEA) Assay for ABC Transporter (ABCB1) using HepaRG (AID 2283460); conditions: mRNA level, 48 h; actives raise or lower the signal
How it was run: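 HepaRG, 48 h exposure, 8-pt half-log series from 100 uM, 0.5% DMSO vehicle, duplicates. Readout: ABCB1 transcript by Fluidigm TaqMan qRT-PCR, housekeeping-normalized; bidirectional curve fit vs DMSO baseline.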

[5] = read-out: growth arrest and DNA damage 45 (GADD45B), GADD45B (gene 4616); assay: LTEA_HepaRG_GADD45B: Life Technologies and Expression Analysis (LTEA) Assay for growth arrest and DNA damage 45 (GADD45B) using HepaRG (AID 2283461); conditions: mRNA level, 48 h; actives raise or lower the signal
How it was run: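 HepaRG, ~100,000 cells/well, 48 h plating; serum-free induction medium; cpd 100 uM top, half-log x8, 0.5% DMSO, duplicate, 48 h; lysis in RLT, RNA isolation, qRT-PCR; norm ACTB/GAPDH/POLR2A; bidirectional fit vs DMSO.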

[6] = read-out: ABC Transporter (ABCC3), ABCC3 (gene 8714); assay: LTEA_HepaRG_ABCC3: Life Technologies and Expression Analysis (LTEA) Assay for ABC Transporter (ABCC3) using HepaRG (AID 2283462); conditions: mRNA level, 48 h; actives raise or lower the signal
How it was run: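 Human HepaRG, 48 h dosing, 8-pt half-log series from 100 uM, 0.5% DMSO vehicle, duplicates. ABCC3 mRNA by TaqMan qRT-PCR, housekeeping-normalized; bidirectional curve fit vs DMSO.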

[7] = read-out: ABC Transporter (ABCB11), ABCB11 (gene 8647); assay: LTEA_HepaRG_ABCB11: Life Technologies and Expression Analysis (LTEA) Assay for ABC Transporter (ABCB11) using HepaRG (AID 2283463); conditions: mRNA level, 48 h; actives raise or lower the signal
How it was run: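 HepaRG, 48 h exposure, 8-pt half-log CRC top 100 uM, 0.5% DMSO vehicle, duplicates. Readout: TaqMan qRT-PCR of ABCB11 mRNA, housekeeping-normalized (ACTB/GAPDH/POLR2A). Bidirectional fit vs DMSO baseline.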

[8] = read-out: ABC Transporter (ABCC2), ABCC2 (gene 1244); assay: LTEA_HepaRG_ABCC2: Life Technologies and Expression Analysis (LTEA) Assay for ABC Transporter (ABCC2) using HepaRG (AID 2283464); conditions: mRNA level, 48 h; actives raise or lower the signal
How it was run: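 HepaRG, 48 h post-plating; serum-free induction medium; cpd 8-pt, 100 uM top, half-log, 0.5% DMSO, duplicate, 48 h. Readout: ABCC2 mRNA by qRT-PCR, norm. ACTB/GAPDH/POLR2A. Bidirectional fit vs DMSO baseline.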

[9] = read-out: Broad substrate specificity ATP-binding cassette transporter ABCG2 (Homo sapiens) (UniProt Q9UNQ0); assay: LTEA_HepaRG_ABCG2: Life Technologies and Expression Analysis (LTEA) Assay for ABC Transporter (ABCG2) using HepaRG (AID 2283465); conditions: mRNA level, 48 h; actives raise or lower the signal
How it was run: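 HepaRG, 48 h exposure, 8-pt half-log series from 100 uM, 0.5% DMSO vehicle, duplicates. Readout: ABCG2 transcript by qRT-PCR (Fluidigm array), housekeeping-normalized; bidirectional curve fit relative to DMSO baseline.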

[10] = read-out: ATP-citrate lyase (ACLY), ACLY (gene 47); assay: LTEA_HepaRG_ACLY: Life Technologies and Expression Analysis (LTEA) Assay for ATP-citrate lyase (ACLY) using HepaRG (AID 2283466); conditions: mRNA level, 48 h; actives raise or lower the signal
How it was run: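 qRT-PCR readout of ACLY transcript after 48 h chemical treatment of HepaRG cells; expression normalized to three housekeeping genes. Eight-point half-log series, highest 100 uM, 0.5% DMSO vehicle. Gain or loss fitted against DMSO baseline.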

[11] = read-out: Peroxisomal acyl-coenzyme A oxidase 1 (ACOX1) gene, ACOX1 (gene 51); assay: LTEA_HepaRG_ACOX1: Life Technologies and Expression Analysis (LTEA) Assay for Peroxisomal acyl-coenzyme A oxidase 1 (ACOX1) gene using HepaRG (AID 2283467); conditions: mRNA level, 48 h; actives raise or lower the signal
How it was run: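 HepaRG, 48 h chemical exposure, 8-pt half-log series from 100 uM top, 0.5% DMSO vehicle, duplicates. Readout: ACOX1 mRNA by Fluidigm qRT-PCR, housekeeping-normalized; bidirectional fit vs DMSO baseline.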

[12] = read-out: Alkaline Phosphatase, Placental (ALPP) gene, ALPP (gene 250); assay: LTEA_HepaRG_ALPP: Life Technologies and Expression Analysis (LTEA) Assay for Alkaline Phosphatase, Placental (ALPP) gene using HepaRG (AID 2283468); conditions: mRNA level, 48 h; actives raise or lower the signal
How it was run: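 HepaRG, 48 h plating then 48 h dosing, serum-free induction medium, 0.5% DMSO. 8 conc, half-log, max 100 uM, duplicates. Endpoint: ALPP transcript by qRT-PCR, housekeeping-normalized; gain or loss fitted vs DMSO.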

[13] = read-out: Bcl-2 (BAD) gene, BAD (gene 572); assay: LTEA_HepaRG_BAD: Life Technologies and Expression Analysis (LTEA) Assay for Bcl-2 (BAD) gene using HepaRG (AID 2283469); conditions: mRNA level, 48 h; actives raise or lower the signal
How it was run: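 HepaRG, 48 h exposure, 8-pt half-log curve from 100 uM in 0.5% DMSO, duplicates. Readout: TaqMan qRT-PCR for BAD mRNA, housekeeping-normalised (ACTB/GAPDH/POLR2A); gain or loss fitted against DMSO baseline.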

[14] = read-out: Bcl-2 (BAX) gene, BAX (gene 581); assay: LTEA_HepaRG_BAX: Life Technologies and Expression Analysis (LTEA) Assay for Bcl-2 (BAX) gene using HepaRG (AID 2283470); conditions: mRNA level, 48 h; actives raise or lower the signal
How it was run: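 qRT-PCR read-out of BAX mRNA, normalized to three housekeeping genes, after 48 h chemical exposure of human HepaRG cells in serum-free induction medium; eight-point half-log series, top 100 uM, 0.5% DMSO vehicle; bidirectional fit versus DMSO.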

[15] = read-out: Alpha-fetoprotein (AFP) gene, AFP (gene 174); assay: LTEA_HepaRG_AFP: Life Technologies and Expression Analysis (LTEA) Assay for Alpha-fetoprotein (AFP) gene using HepaRG (AID 2283472); conditions: mRNA level, 48 h; actives raise or lower the signal
How it was run: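 qRT-PCR (Fluidigm TaqMan) readout of AFP transcript, normalized to three housekeeping genes, fitted bidirectionally against 0.5% DMSO baseline. HepaRG cells received chemicals for 48 h in serum-free induction medium, top concentration 100 uM, half-log steps.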

BCL2L11 (gene 10018) = assay: LTEA_HepaRG_BCL2L11: Life Technologies and Expression Analysis (LTEA) Assay for Bcl-2 (BCL2L11) gene using HepaRG (AID 2283473); conditions: mRNA level, 48 h; actives raise or lower the signal
How it was run: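 Read-out is BCL2L11 transcript level by qRT-PCR, normalized to three housekeeping genes and fitted bidirectionally against 0.5% DMSO vehicle. HepaRG cells received chemicals for 48 h in serum-free induction medium, 100 uM down in half-log dilutions.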

[16] = read-out: Apolipoprotein A-V (APOA5) gene, APOA5 (gene 116519); assay: LTEA_HepaRG_APOA5: Life Technologies and Expression Analysis (LTEA) Assay for Apolipoprotein A-V (APOA5) gene using HepaRG (AID 2283474); conditions: mRNA level, 48 h; actives raise or lower the signal
How it was run: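 Readout is APOA5 transcript level by qRT-PCR on Fluidigm dynamic arrays, normalized to three housekeeping genes. HepaRG cultures received chemicals for 48 h at up to 100 uM (half-log steps, 0.5% DMSO), with gain or loss scored relative to DMSO.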

[17] = read-out: Apoptosis regulator Bcl-2 (Homo sapiens) (UniProt P10415); assay: LTEA_HepaRG_BCL2: Life Technologies and Expression Analysis (LTEA) Assay for Bcl-2 gene using HepaRG (AID 2283475); conditions: mRNA level, 48 h; actives raise or lower the signal
How it was run: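 qRT-PCR read-out (Fluidigm TaqMan) of BCL2 transcript, normalised to three housekeeping genes, after 48 h chemical exposure of HepaRG cells; 8-point half-log series, top 100 uM, 0.5% DMSO vehicle. Gain or loss of signal fitted relative to DMSO baseline.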

[18] = CEETOX_H295R_TESTO: CeeTox H295R High-throughput Steroidogenesis Assay for Testosterone (TESTO) (AID 2283457); conditions: actives raise or lower the signal
How it was run: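 H295R, passage ≤10, 48 h dosing; media extracted with MTBE → HPLC-MS/MS for testosterone; 7-pt standard curve sets LLOQ/ULOQ; bidirectional fit vs DMSO; MTT viability same wells.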

[19] = read-out: adenosine kinase (ADK) gene, ADK (gene 132); assay: LTEA_HepaRG_ADK: Life Technologies and Expression Analysis (LTEA) Assay for adenosine kinase (ADK) gene using HepaRG (AID 2283471); conditions: mRNA level, 48 h; actives raise or lower the signal
How it was run: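 Differentiated HepaRG cells dosed 48 h in serum-free induction medium, 0.5% DMSO vehicle, eight half-log concentrations from 100 uM, in duplicate. ADK mRNA by TaqMan qRT-PCR normalised to ACTB, GAPDH, POLR2A; bidirectional fit versus DMSO.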

Measured: AC50

Chain of Apoptosis regulator Bcl-2 (Homo sapiens) (P10415 whole entry, looked up): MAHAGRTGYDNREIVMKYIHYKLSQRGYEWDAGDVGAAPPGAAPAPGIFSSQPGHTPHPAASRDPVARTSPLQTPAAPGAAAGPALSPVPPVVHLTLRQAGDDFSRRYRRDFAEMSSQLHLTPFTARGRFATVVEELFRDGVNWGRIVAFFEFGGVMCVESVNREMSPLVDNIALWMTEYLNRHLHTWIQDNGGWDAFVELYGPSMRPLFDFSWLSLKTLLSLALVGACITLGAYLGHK
Chain of Broad substrate specificity ATP-binding cassette transporter ABCG2 (Homo sapiens) (Q9UNQ0 whole entry, looked up): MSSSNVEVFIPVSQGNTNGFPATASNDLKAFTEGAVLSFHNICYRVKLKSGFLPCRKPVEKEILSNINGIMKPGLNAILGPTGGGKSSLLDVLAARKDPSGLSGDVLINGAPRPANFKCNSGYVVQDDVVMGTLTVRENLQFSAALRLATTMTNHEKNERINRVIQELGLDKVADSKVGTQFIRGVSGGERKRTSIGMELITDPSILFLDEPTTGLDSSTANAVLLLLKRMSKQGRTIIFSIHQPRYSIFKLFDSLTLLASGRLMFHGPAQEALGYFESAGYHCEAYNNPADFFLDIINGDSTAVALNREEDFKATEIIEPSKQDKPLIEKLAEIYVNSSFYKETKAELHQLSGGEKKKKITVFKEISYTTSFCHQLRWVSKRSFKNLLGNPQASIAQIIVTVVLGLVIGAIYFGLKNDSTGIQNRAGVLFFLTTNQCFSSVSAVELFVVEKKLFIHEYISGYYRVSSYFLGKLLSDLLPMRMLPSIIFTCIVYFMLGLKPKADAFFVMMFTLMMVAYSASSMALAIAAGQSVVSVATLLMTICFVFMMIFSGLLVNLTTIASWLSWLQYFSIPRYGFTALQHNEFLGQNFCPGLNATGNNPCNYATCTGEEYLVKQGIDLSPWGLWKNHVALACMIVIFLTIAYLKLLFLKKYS

COC(=O)c1ccccc1C(=O)OC
not listed: [18] | [19]
inactive: all other assays above

CCON=C(CC)C1=C(O)CC(c2c(C)cc(C)cc2C)CC1=O (configuration not stated)
active: [4] 50 µM | [8] 50 µM
not listed: [7] | [9]
inactive: all other assays above

CCNc1nc(Cl)nc(NCC)n1
not listed: [18] | [19]
inactive: all other assays above

Cc1c(F)c(F)c(COC(=O)C2C(/C=C(\Cl)C(F)(F)F)C2(C)C)c(F)c1F (configuration not stated)
active: [7] 50 µM
not listed: [18] | [19]
inactive: all other assays above

COC(=O)C=C(C)OP(=O)(OC)OC
active: [7] 21.4 µM
not listed: [16] | [18] | [19]
inactive: all other assays above

COC(=O)C(C)Oc1ccc(Oc2ccc(Cl)cc2Cl)cc1 (configuration not stated)
active: [1] 13.7 µM | [7] 45.7 µM | [11] 21.7 µM | [15] 79.6 µM | [17] 50 µM
not listed: [18] | [19]
inactive: all other assays above
